HT1080 IDH1KD tx: toxicity to HT-1080 IDH1 knockdown cells (counter line). HT-1080 IDH1 knockdown viability, ATP luminescence, 48 h. actives 2% (n = 360,000). Potency, µM (highest dose often 46.1 µM), hits mostly cytotoxic
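Using the IDH1-knockdown HT-1080 line run in the same batch and compound series as the NT line, viability after 48 h at 37 °C was determined by CellTiter-Glo luminescence and expressed as % activity.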
TDP1 cell noCPT: qHTS for Inhibitors of human tyrosyl-DNA phosphodiesterase 1 (TDP1): qHTS in cells in absence of CPT | DT40 Tdp1-/- hTDP1 cells, no CPT, ATP luminescence, 48 h | Potency, µM (titrated, usually from 46.2 µM), usual class: inhibitors | actives 15% (n = 420,000) | AID 686978, 2013; also: nearly all actives have a fitted effect of over 55% in size
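Camptothecin absent (DMSO only). Human TDP1-complemented DT40 knockout cells, 400 cells/well, 37 °C for minimum 48 hr; ATP measured via CellTiter-Glo, 30 min dark incubation, luminescence.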
IL-1B inflam inh: blocks inflammasome-driven IL-1 beta release; THP-1 LPS/ATP IL-1B secretion, AlphaLISA, 16 h; active compounds read low; activity change, % at 57.5 µM; actives 4.7% (n = 360,000); AID 743279; in the data active = activity change below about -50%; inconclusive = mostly about -30% to -49%
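Secreted IL-1B measured by AlphaLISA bead assay after 16 h compound exposure of THP-1 cells; compounds (final up to 57.5 uM) added 1 h before LPS (250 ng/mL) and ATP (1.25 mM) stimulation; lower signal means less secretion.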
HT1080-NT tox: kills 2HG-producing HT-1080-NT fibrosarcoma cells; AID 686970; Potency, µM (titrated, usually from 46.1 µM), most hits filed as cytotoxic; actives 1.6% (n = 360,000); HT-1080-NT fibrosarcoma viability, CellTiter-Glo ATP luminescence, 48 h;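 also: NT is the 2HG producing partner of a matched IDH1 knockdown line; nearly all actives have a fitted effect of over 55% in size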
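Read-out is CellTiter-Glo luminescence after 10 minutes at room temperature, following 48 hours' compound treatment of HT-1080-NT cells (750 cells/well, RPMI, 5% FBS, 37 degrees C).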
ELG1 DNA repair: blocks ELG1-dependent DNA repair in HEK293T cells; HEK293T ELG1-luciferase reporter, luminescence, 16 h; DNA damage induced by 5-fluorouridine; Potency, µM (series often up to 46.1 µM), hits mostly inhibitors; actives 2.3% (n = 330,000); also: nearly all actives have a fitted effect of over 55% in size
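HEK293T cells expressing luciferase-tagged ELG1 (2,000/well) received 5-Fluorouridine plus compound or DMSO for 16 hr at 37 °C. Luciferase was read by ONE-Glo luminescence after 30 min at room temperature.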
DT40 TDP1 CPT: DT40-hTDP1 cell growth loss with CPT; actives 12% (n = 420,000); chicken DT40 Tdp1-/-;hTDP1 cells + 20 nM CPT, ATP luminescence, 48 h; Potency, µM (top dose mostly 46.2 µM), hits mostly inhibitors; also: nearly all actives have a fitted effect of over 55% in size
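Chicken DT40 Tdp1-/- cells complemented with human TDP1, 400 cells/well, exposed to compounds plus 20 nM camptothecin for at least 48 h at 37 C; viability read as ATP content by CellTiter-Glo luminescence.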
Numbers stand for hits; 0 = inactive; ? = inconclusive; - = no result shown; [ ] = another dose, or the depositor's remark. Shown are actives, neighbours in structure and some others; about 19% of the full set was active somewhere. Unless noted, calls follow the shape of the dose curve; as a rule, active = well fitted curve in the direction sought with a large enough effect; inconclusive = small, poorly fitted or top-dose-only effect, or another doubt; inactive = no such curve, though single readings can be large; an effect the other way counts as inactive or inconclusive.

SMILES | HT1080 IDH1KD tx | TDP1 cell noCPT | IL-1B inflam inh | HT1080-NT tox | ELG1 DNA repair | DT40 TDP1 CPT
O=C(NCc1ccco1)c1ccc(-c2ccc(F)c(F)c2)c2ccoc12 | 0 | 18µM | 0 | 0 | - | ?
O=C(CNC(=O)c1ccccc1F)OCc1cc(=O)n2nc(C3CC3)sc2n1 | - | 0 | - | - | - | 0
COc1ccc(NC(=O)/C=N/O)cc1 | 0 | 0 | 0 | 0 | 0 | 0
CCOC(=O)Cn1c(=O)c2c(nc(Br)n2Cc2ccc(Cl)cc2)n(C)c1=O | 0 | 9.2µM | 0 | 0 | ? | 13µM
CCOc1ccc(CNS(=O)(=O)c2cc(-c3cc(C)no3)ccc2C)cc1OC | - | ? | - | - | - | 0
Cc1cc(-c2csc(N)n2)c(C)n1CCC(C)C | 0 | ? | 0 | 0 | 0 | ?
CCOc1ccccc1C(=O)NCC(=O)OCC(=O)c1c(N)n(C)c(=O)n(C)c1=O | 0 | 0 | 0 | 0 | 0 | 0
Cc1ccc2c(c1)Oc1ccc(NC(=O)CCl)cc1C(=O)N2 | 2.9µM | 2.3µM | -100 | 3.7µM | ? | 2.6µM
Cc1cc(C(=O)Nc2ccccc2C)n(-c2ccccc2)n1 | 0 | ? | 0 | 0 | 0 | 0
O=S(=O)(Cc1ccccc1)N=Nc1c(O)[nH]c2ccc(Br)cc12 | 0 | 18.4µM | 0 | 0 | 0 | 13µM
COc1ccc(NC(=O)C2(C)Cc3c(-c4ccccc4)ccnc3O2)cn1 (stereo unspecified) | ? | 6.5µM | 0 | ? | - | 5.8µM
COc1cc2c(cc1NC(=O)CN1C(=O)NC3(CCc4ccccc43)C1=O)oc1ccccc12 (stereo unspecified) | 15µM | ? | 0 | 23µM | ? | ?
CC1Cc2cc(S(=O)(=O)N3CCC(C(N)=O)CC3)ccc2N1C(=O)C1CC1 (stereo unspecified) | 0 | 0 | 0 | 0 | 0 | 0
O=C1NC(=Nc2cccnc2)S/C1=C/c1ccc(F)cc1 | ? | 3.26µM | 0 | ? | 0 | 2.91µM
CCOC(=O)[C@]12CCCC=C1N(CCC1=CCCCC1)C(=O)[C@H](CC(=O)NCCCN1CCCC1=O)C2 | 0 | ? | 0 | 0 | - | ?
CCCN(CC(=O)Nc1ccc(Cl)cc1Cl)C(=O)/C=C/c1cccc([N+](=O)[O-])c1 | 0 | 29µM | ? | 0 | ? | ?
C#Cc1ccc(CN2CCC(Oc3ccc(C(=O)NCc4ccccn4)cc3)CC2)cc1 | 0 | 0 | 0 | 0 | 0 | 0
CCCCN1C2=C(C(=O)CCC2)C(c2ccc(Cl)c(Cl)c2)C2=C1c1ccccc1C2=O (stereo unspecified) | 0 | ? | 0 | 0 | 0 | 16µM
O=C(c1cc(-c2ccc(Br)cc2)n[nH]1)N1CCN(C(=O)c2ccccc2Br)CC1 | 0 | ? | 0 | 0 | ? | ?
COc1ccc(Br)cc1CN(C)C(=O)c1ccccc1OCc1c(C)noc1C | 0 | 16.4µM | -65.0 | 0 | 0 | ?
Cn1nnnc1Sc1ncnc2scc(-c3ccc(C(F)(F)F)cc3)c12 | - | - | - | - | 6.5µM | -
Cc1ccc(C(=O)N/C(=C\c2ccc(-c3ccc(Cl)cc3)o2)C(=O)NCCCN(C)C)cc1 | 13µM | 12µM | -67 | 29µM | ? | 12µM
CC(C(=O)NC1C=CS(=O)(=O)C1)N1C(=O)/C(=C/c2ccc(Cl)cc2)SC1=S (stereo unspecified) | 0 | ? | -59 | 0 | ? | ?
Cc1ccc(Cn2ccc(NC(=O)c3noc4c3CCc3ccccc3-4)n2)cc1 | 0 | 0 | 0 | ? | 0 | 0
COc1ccc([C@H]2CC(=O)C=C(c3ccc(F)cc3OCc3ccccc3)C2)cc1OC | 0 | 20.6µM | ? | 0 | ? | ?
SMILES | HT1080 IDH1KD tx | TDP1 cell noCPT | IL-1B inflam inh | HT1080-NT tox | ELG1 DNA repair | DT40 TDP1 CPT
CC(=O)Nc1cccc(-c2ccnc3c2CC(C)(C(=O)NCCN(C)C)O3)c1 (stereo unspecified) | 0 | 0 | 0 | 0 | - | 0
CC[C@@H]1CCCCc2ccccc2[C@H](C(=O)C[C@H](O)CC(C)=O)OC1=O | 0 | 0 | 0 | 0 | 0 | 0
Cc1nc(SCC(=O)NC(C)(C#N)C2CC2)c2c(-c3cccs3)csc2n1 (stereo unspecified) | 0 | ? | -59 | 0 | ? | ?
O=C1CCCC/C=C\C[C@H](CC(=O)N(CCO)Cc2ccccc2)C(=O)NC[C@H](c2ccccc2)O1 | 0 | ? | 0 | 0 | 0 | ?
Cc1ccc(C(c2c(NC(=O)c3ccco3)sc(C)c2C)N2CCOCC2)cc1 (stereo unspecified) | 0 | ? | 0 | 0 | - | ?
CCC(C)n1c(=N)c(C(=O)NCc2ccccc2)cc2c(=O)n3cc(C)ccc3nc21 (stereo unspecified) | - | 16.4µM | - | - | - | ?
COc1ccc(-c2c(C)nn3c(N4CCN(Cc5ccccc5)CC4)cc(C)nc23)cc1OC | 0 | 23µM | 0 | 0 | 4.6µM | 23µM
CCN(CC)C(=O)CSc1nc2ccccc2c(=O)n1-c1cccc(OC)c1 | 0 | 14.6µM | ? | 0 | 0 | ?
C(=N\Nc1nc(-c2ccccc2)cs1)/c1cccnc1 | ? | ? | 0 | ? | ? | 12.6µM
COc1ccccc1Cn1nnc2c(=O)[nH]c(C3CCN(C(=O)c4ccc(F)cc4)CC3)nc21 | 0 | 0 | 0 | 0 | ? | 0
Cc1cc(S(=O)(=O)NCCN(C)C)c(C)s1 | 0 | 0 | 0 | 0 | 0 | 0
COc1ccc2c(ccn2S(=O)(=O)c2ccccc2)c1 | 0 | ? | 0 | 0 | 0 | 0
Cc1ccc(NC(=O)COC(=O)CC2CCCC2)cc1Cl | - | - | - | - | 0 | -
COc1cc(C(O)c2nc(/C=C/c3ccccc3)cs2)ccc1F (stereo unspecified) | ? | ? | 0 | 0 | - | 18µM
O=C(N/N=C/c1cc(Cl)cc([N+](=O)[O-])c1O)c1ccc2c(c1)OCO2 | 0 | 9.2µM | 0 | 0 | ? | 16.4µM
O=C(Nc1nnc(CCc2ccccc2)s1)c1cccc(F)c1 | 0 | 0 | 0 | 0 | ? | 0
Cc1ccc(Cl)cc1N1CCN(C(=O)c2cnc(N3CCOCC3)c3ccccc23)CC1 | - | 6.5µM | - | - | - | 5.8µM
OCCNC1=NCCN1 | 0 | 0 | 0 | 0 | 0 | 0
Cc1c(Cl)cccc1NC(=O)Cn1nc(C)n2cccc2c1=O | 0 | 0 | 0 | 0 | 0 | 0
O=C(NC1=NCCS1)C12CC3CC(CC(C3)C1)C2 | 0 | 0 | 0 | 0 | 0 | 0
Cn1cnc([N+](=O)[O-])c1C(=O)Nc1cccc([N+](=O)[O-])c1 | 0 | 0 | 0 | 0 | 0 | 0
Cc1cc2cc(C(c3nnnn3C(C)(C)C)N(Cc3ccco3)CC3CCCO3)c(=O)[nH]c2cc1C (stereo unspecified) | 0 | ? | 0 | 0 | 0 | ?
COc1cc2c3nnc(-c4ccc(F)cc4)c-3cn(Cc3cccc(F)c3)c2cc1OC | 0 | 2.59µM | 0 | ? | 0 | 2.31µM
COc1ccc([C@H]2CC(=O)C=C(c3cccc(Cl)c3)C2)cc1OC | 0 | ? | -66.0 | 0 | ? | 14.6µM
CCCCc1ccc(Nc2cc(C)nc(-n3nc(C)cc3C)n2)cc1 | - | 5.2µM | - | - | - | 4.6µM
CCOc1ccc(/C=N/OCC(=O)Nc2ccc(OCc3ccccc3)cc2)cc1OC | 0 | ? | 0 | 0 | 0 | 0
Cc1nnc(SCCn2c(N3CCN(Cc4ccccc4)CC3)nc3c2c(=O)[nH]c(=O)n3C)s1 | 0 | 0 | 0 | 0 | ? | 0
Cc1nnc(NC(=O)CCS(=O)(=O)c2ccccc2)s1 | ? | ? | -92.8 | ? | 0 | 16.4µM

Screens as filed in PubChem.
